PubChem BioAssay AID777 (Sanford-Burnham Center for Chemical Genomics, 2007)
In all, about 96,000 compounds went through this assay and about 19,000 (20%) were called active.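 How the source made its calls: active means blocking of liver enzyme CYP2C9 beyond about 50% at 5 µM (limit read from the data); inactive means the rest.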 These entries were drawn from the full list.

The molecules below were run against Cytochrome P450 2C9 (Homo sapiens) (UniProt P11712) (assay: blockers of cytochrome P450 2C9 activity – biochemical, luminescence, ADME assay, primary screen (AID 777)). Settings: CYP2C9 Supersomes, luciferin-H conversion, at 5 µM, active compounds read high.
Cytochrome P450 2C9 (Homo sapiens), sequence (P11712 whole entry, looked up): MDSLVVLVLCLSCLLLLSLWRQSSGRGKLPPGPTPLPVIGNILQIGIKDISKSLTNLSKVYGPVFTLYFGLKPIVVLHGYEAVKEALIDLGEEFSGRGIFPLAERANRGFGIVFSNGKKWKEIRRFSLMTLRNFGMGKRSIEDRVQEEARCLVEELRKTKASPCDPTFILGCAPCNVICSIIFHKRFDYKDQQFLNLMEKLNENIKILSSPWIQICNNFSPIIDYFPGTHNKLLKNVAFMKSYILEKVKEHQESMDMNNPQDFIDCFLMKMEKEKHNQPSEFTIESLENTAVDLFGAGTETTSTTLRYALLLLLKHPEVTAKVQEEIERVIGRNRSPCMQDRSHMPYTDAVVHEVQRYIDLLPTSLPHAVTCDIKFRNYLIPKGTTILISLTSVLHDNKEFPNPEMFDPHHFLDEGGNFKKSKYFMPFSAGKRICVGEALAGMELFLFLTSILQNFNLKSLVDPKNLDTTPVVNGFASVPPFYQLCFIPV

inhibition, active:
COc1ccc(Cn2nnc3c(=O)[nH]c(C4CCN(C(=O)c5ccccc5Cl)CC4)nc32)cc1 79.7%
CCOc1ccc(NC(=O)c2ccccc2NS(C)(=O)=O)cc1 54.1%
COc1ccc(-n2c(C)cc(C(=O)CSc3nnc(-c4cccs4)o3)c2C)cc1 90.8%
O=C(C1CCN(S(=O)(=O)Cc2ccccc2)CC1)N1CCCc2ccccc21 51.8%
CS(=O)(=O)N(CC(=O)Nc1ccc(Cl)c(Cl)c1)C1CCCCC1 59.4%
CCOC(=O)c1sc(NC(=O)c2cc(S(=O)(=O)N3CCOCC3)ccc2C)nc1C 71%
Cn1cccc1C1(C(F)(F)F)NCCNC1=O (stereo not given) 72%
CC(C)c1ccc(N2CC(C(=O)Nc3nccs3)CC2=O)cc1 (stereo not given) 78.1%
CCOc1cc(S(=O)(=O)NCc2ccc3c(c2)OCO3)ccc1F 61%
COc1ccc2c(c1)CCc1c(C(=O)N3CCc4ccccc4C3)noc1-2 73.7%
COc1cc(C2C(C(=O)c3sc(C)nc3C)=C(O)C(=O)N2CCN(C)C)cc(OC)c1OC (stereo not given) 79%
CC1CCN(C(=O)CN(c2ccc(Oc3ccccc3)cc2)S(C)(=O)=O)CC1 50.7%
CCCN(CCC)C(=O)C1c2ccccc2Oc2ccccc21 53.1%
Cc1ccc(CNC(=O)COc2ccc(S(=O)(=O)NC(C)C)cc2)cc1 52.7%
COC(=O)c1ccc(C2C(Oc3ccccc3C)C(=O)N2CCc2ccc(OC)c(OC)c2)cc1 (stereo not given) 54.9%
O=C(CSc1nnnn1C1CCCC1)Nc1ccc2c(c1)OCCO2 62.4%
CC(=O)Cc1nsc(NC(=O)c2ccc(COc3ccc(C)cc3)o2)n1 64.4%
Cc1nnc(SCCCn2c(N3CCCCC3)nc3c2c(=O)[nH]c(=O)n3C)s1 59.5%
CCOc1ccc(C(CCc2ccccc2)NC(=O)c2ccc(OC)c(OC)c2)cc1OCC (stereo not given) 76.1%

inhibition, inactive:
Cc1cc(NC(=O)COC(=O)c2ccc(F)c(S(=O)(=O)N3CCOCC3)c2)no1 -0.2%
Cc1ccc(C(c2nnnn2CS(=O)(=O)c2ccc(C)cc2)N2CCC(C)CC2)cc1 (stereo not given) -18.8%
Cc1cccc(-n2c(O)c(C=Nc3ccccc3N)c(=O)[nH]c2=O)c1 0.2%
NC(=O)C1CC=CCC1C(=O)OCC(Cl)=C(Cl)Cl (stereo not given) 2.9%
Cc1c(C(=O)CN2CCOCC2)[nH]c2ccccc12 -15.8%
CCCCNC(=O)CCn1c(=S)[nH]c2cc3c(cc2c1=O)OCO3 36.3%
COc1ccc(C)cc1NC(=O)c1[nH]c(C)c(C(C)=O)c1C 34%
O=C(COc1ncnc2c(Cl)cc(Cl)cc12)N1CCN(S(=O)(=O)c2ccccc2)CC1 -7.6%
Cc1ccc(NC(=S)NC2CCCC2)cc1 29.5%
CC(=O)c1sc(NC(=O)c2ccc(C)cc2)nc1C 6.9%
O=C(c1ccc(=O)[nH]c1)N(Cc1ccco1)C1(C(=O)NC2CCCCC2)CCCCC1 -8.6%
Cc1cc(C(F)F)n2nc(C(=O)Nc3ccc(S(=O)(=O)NC45CC6CC(CC(C6)C4)C5)cc3)nc2n1 24.7%
COc1ccccc1NC1=NC2(CCCC2)N=C(N)N1 -4%
Cc1ccc(OCC(=O)Nc2ccc(-c3nc4ncccc4o3)cc2)cc1 -6.6%
C=CCc1cccc2cc(C(=O)N3CCN(C(=O)OCC)CC3)c(=O)oc12 -112%
O=C(c1ccc2c(c1)N(Cc1ccc(F)cc1)C(=O)CS2)N1CCOCC1 1.7%
COc1ccc(/C=C2/S/C(=N/N=C3\CC4CCC3(C)C4(C)C)NC2=O)cc1 (stereo not given) -0.8%
Cc1ccc(C(=O)OC2=CC(=O)CC(C)(C)C2)cc1 28.3%
O=C(Nc1cc(=O)[nH]c2ncnn12)c1ccccc1Cl 5.6%
O=C(Nc1ccccc1)c1ccc2c(c1)OCO2 9.7%
Cc1ccc(CS(=O)(=O)CCC(=O)NC2CC2)cc1 -3.7%
CC(OC(=O)CN1C(=O)C2CCCCC2C1=O)C(=O)Nc1ncc(Cl)cc1Cl (stereo not given) -1.7%
O=C(NCCCCc1ccccc1)C1CC(c2ccc([N+](=O)[O-])cc2)=NO1 (stereo not given) 14.2%
CNC(=O)c1csc(-c2ccccc2)n1 13.2%
CCn1c(=N)n(CC(=O)c2cccc(OC)c2)c2ccccc21 -13.2%
CCOC(=O)Nc1ccc(S(=O)(=O)N(C)C(C)C)cc1 32%
O=c1c2cc3c(=O)n(CC4CCCO4)c(=O)c3cc2c(=O)n1CC1CCCO1 (stereo not given) 3.8%
CCOc1ccc(C(=O)NC2CCN(S(=O)(=O)CC)CC2)cc1 2.4%
O=C(NCc1cccnc1)c1cccnc1Sc1ccc(Cl)cc1 39.9%
O=S(=O)(NCc1cccnc1)c1ccc(Cl)nc1 6.6%
CCN(CC(=O)NC(C)C)C(=O)CCNC(=O)c1ccc(Cl)cc1 6.3%
COc1ccc(C)cc1S(=O)(=O)NC1CCCCC1 22.8%
CCOc1ccc(NC(=O)N(CC(C)C)CC(C)C)cc1 6.8%
O=C(CSc1nc(-c2ccco2)cc(C(F)(F)F)n1)N1CCc2ccccc2C1 45.8%
Cc1nc(SCC(=O)Nc2cc(C)on2)c2c(C)c(C)sc2n1 14%
CCOC(=O)c1c(C)c(C(=O)NCCc2ccc(S(N)(=O)=O)cc2)c(C)n1CC 16.4%
CCOC(=O)c1cc2cc(C)ccc2[nH]1 13.9%
O=C1CCCC2=C1C(c1ccccc1)n1c(s/c(=C/c3cccc(F)c3)c1=O)=N2 (stereo not given) 49.7%
O=[N+]([O-])c1ccc(N2CCN(S(=O)(=O)c3ccc4ccccc4c3)CC2)cc1NCc1ccco1 27.8%
O=S(=O)(O)CCN1CCOCC1 1.4%
CC(C)(C)NS(=O)(=O)CC12CCC(CC1=O)C2(C)C (stereo not given) 24%
Cc1ccc(N2C(=O)S/C(=C/c3cn(C)c4ccccc34)C2=O)cc1 -33.6%
Cn1c(=O)c2c(n(Cc3ccccc3)c1=O)NC(=O)C2CC(=O)N1CCc2ccccc2C1 (stereo not given) -4.4%
CCNCc1cc2cc(C)ccc2[nH]c1=O 9.6%
CN1C(=O)c2ccc(NC(=O)c3c(F)c(F)c(F)c(F)c3F)cc2C1=O -24%
O=C(NCc1ccccn1)c1cnc2sccn2c1=O -4%
Cc1ccc(N2C(=O)CC(Sc3ncn[nH]3)C2=O)cc1 (stereo not given) -1.5%
CCCOc1ccc2c3c(c(=O)oc2c1OCCC)CCC3 -0.6%
COc1ccc(-c2nnc(SCC(=O)NC3CCCCC3)o2)cc1OC 7%
O=c1cc(CSc2ccc(Cl)cc2)nc(N2CCOCC2)[nH]1 8.5%
Cc1ccc2c(c1)N(CC(=O)N1CCCc3ccccc31)C(=O)C(C)O2 (stereo not given) 22%
Cn1cc(S(=O)(=O)N2CCC(Cc3ccccc3)CC2)c(=O)n(C)c1=O 23.7%
CN1CCCc2cc(C#N)c(=O)[nH]c21 45.5%
Cc1cccc(NC(=O)Nc2cccc(Oc3c(F)c(F)c(F)c(F)c3F)c2)c1 20.6%
COc1cc(OC)c(/C=N/NC(=O)c2ccc([N+](=O)[O-])cc2)cc1Br 1.8%
O=C(O)c1ccccc1-c1ccccc1C(=O)Nc1cccc2ccccc12 36%
Cc1ccc(-c2n[nH]c(=S)n2/N=C/c2cc3c(cc2[N+](=O)[O-])OCO3)cc1 18%
COCc1cc(C)nc2sc3c(=O)n(-c4cccc5ccccc45)nnc3c12 26.8%
Cc1nc(NC2=NC(C(=O)Nc3ccc(Cl)cc3)CC(=O)N2)nc2ccccc12 (stereo not given) 1.6%
COc1cccc(Nc2ncccc2C(=O)O)c1 -5.5%
COc1ccc(OCC(=O)NNC(=O)c2ccc(-c3ccccc3)cc2)cc1 -3.2%
CCc1ccccc1NC(=O)/C(=C/c1ccccc1)c1ccccc1 16.4%
COC(=O)/C(=C\Nc1ccccc1)NC(=O)c1ccc(Cl)cc1Cl 33.9%
Cc1ccc(-c2noc(CCC(N)=O)n2)cc1 6.1%
COc1cccc(NC(=O)c2nn(C34CC5CC(CC(C5)C3)C4)cc2[N+](=O)[O-])c1 11.2%
Cc1ccoc1C(=O)Nc1cccc(Oc2ccccc2)c1 34%
Cn1c(=O)c2[nH]c(NCC3CCCO3)nc2n(-c2ccccc2)c1=O (stereo not given) 10.1%
CCOCCCNC(=O)C(NC(=O)c1ccc(=O)[nH]c1)c1ccc(Cl)cc1 (stereo not given) 2.5%
N#Cc1ccc(Oc2cc(C(F)(F)F)nc(-c3ccccn3)n2)cc1 42%
CCOc1ccc(NC(=O)C2CC(=O)N=C(N)S2)cc1 (stereo not given) -2.4%
COc1ccc2oc(=O)c(C(=O)O)cc2c1 -6.4%
CCC1=C/C(=C\c2ccc3c(c2)OCO3)C(=O)S1 16.7%
O=C(OC1CCCCC1=O)c1cccc(S(=O)(=O)NCc2ccccc2)c1 (stereo not given) 43.1%
COc1ccc(C2C(C(=O)Nc3ccccc3OC)=C(C)Nc3nnnn32)c(OC)c1 (stereo not given) 31.8%
CC(C)c1ccc(Nc2ncccc2C#N)cc1 3.6%
COc1ccc(-c2nnc(SC(C)C#N)o2)cc1 (stereo not given) 13.9%
Cc1ccc2nc(S(=O)(=O)O)[nH]c2c1 -11.8%
CCCC(=O)Nc1nc2ccc(NC(=O)c3cccnc3)cc2s1 27.5%
Cc1nonc1OCCn1nnnc1N 6.3%
Cc1nn(C(C)CC(=O)O)c(C)c1C (stereo not given) -4.1%
COc1cccc(C(=O)Nc2ccc(N3CCCC3)cc2)c1 11.9%
